These results are taken from PubChem BioAssay (NCATS).

Values joined by “and” are separate entries in the source; they are usually repeats but may differ in a detail not shown here. Equal entries are not always repeated. Inconclusive results are not listed. Active and inactive are the calls of the source. Unless noted, calls follow the shape of the dose curve; as a rule, active = well fitted curve in the direction sought with a large enough effect; inconclusive = small, poorly fitted or top-dose-only effect, or another doubt; inactive = no such curve, though single readings can be large; an effect the other way counts as inactive or inconclusive.

Test [1] in a line: qHTS Screen of the MIPE 4.0 Collection Against Ewings Sarcoma (RDES) (AID 1259252). Also: nearly all actives have a fitted effect of over 35% in size. Also: potency is read from the fitted curve at half-maximal effect. The method in brief:
(§1)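 CellTiter-Glo luminescence after 48 h compound exposure (titration) gave viability; percent activity used DMSO-treated cells as no inhibition and medium-only wells as full inhibition. Cells grown in RPMI/5% FBS, dosed 4 h post-seeding.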
For orientation: Quantitative high-throughput screening tests each substance at several concentrations.

The nature of test [2]: qHTS Screen of the MIPE 4.0 Collection Against Ewings Sarcoma (TC71) (AID 1259253). Also: nearly all actives have a fitted effect of over 40% in size. Also: potency is read from the fitted curve at half-maximal effect. A digest of the protocol: as §1
Test [3] in a line: qHTS Screen of the MIPE 4.0 Collection Against Ewings Sarcoma (EW8) (AID 1259255). Also: nearly all actives have a fitted effect of over 35% in size. Also: potency is read from the fitted curve at half-maximal effect. A digest of the protocol: as §1
Test [4] is described as follows: qHTS Screen of the MIPE 4.0 Collection Against Ewings Sarcoma (TC32) (AID 1259256). Also: nearly all actives have a fitted effect of over 45% in size. Also: potency is read from the fitted curve at half-maximal effect. A digest of the protocol: as §1
Test [5] is described as follows: P-glycoprotein substrates identified in KB-8-5-11 adenocarcinoma cell line, qHTS therapeutic library screen (AID 1346987). Also: nearly all actives have a fitted effect of over 65% in size. Also: potency is read from the fitted curve at half-maximal effect. A digest of the protocol:
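Steps: plate 500 KB-8-5-11 cells/well in DMEM + 10% FCS (colchicine removed); pin compounds in dose-response; incubate 72 h, 37 degree C, 5% CO2; add CellTiter-Glo, 5 min; read luminescence.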

Test [6] can be described thus: NS1 protein of Zika virus - qHTS assay to identify small molecule inhibitors in human HEK 293 cells (AID 1347053). Also: nearly all actives have a fitted effect of over 55% in size. Also: potency is read from the fitted curve at half-maximal effect. The method in brief: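 HEK 293 cells, seeded 20 h at 37 C, were pretreated with compound 1 h, then infected with ZIKV MR766 (MOI = 0.5) for 24 h. NS1 was read by TR-FRET with two anti-NS1 antibodies, normalized to uninfected and infected wells.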
The nature of test [7]: Identifying Small Molecule Inhibitors of Pancreatic Cancer Stem Cells (SN12C, Adherent) (AID 1259358).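 Also: potency is read from the fitted curve at half-maximal effect; cell survival measured after 48 h of compound exposure.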 A digest of the protocol: (§2)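 Cytotoxicity read by CellTiter-Glo luminescence after 48 h compound exposure at 37C; percent activity scaled between DMSO-treated cells and cell-free wells. Spheroid formats used cells pre-formed 14 days in stem cell media on hydrogel.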
Test [8] can be described thus: Identifying Small Molecule Inhibitors of Pancreatic Cancer Stem Cells (A278, Adherent) (AID 1259361). Also: nearly all actives have a fitted effect of over 35% in size. A digest of the protocol:
as §2

Test [9] is described as follows: Identifying Small Molecule Inhibitors of Pancreatic Cancer Stem Cells (Panc1, Adherent) (AID 1259362).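 Also: compound exposure lasted 48 h before the viability read.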 The conditions noted are these: Potency: viability. The method in brief:
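After a 4 h attachment period, compounds were pinned into wells and cultures held 48 h under standard incubator conditions. Viability was then measured as CellTiter-Glo luminescence following 10 min at room temperature.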

A short description of test [10]: Natriuretic polypeptide receptor (hNpr1) antagonism - Pilot counterscreen GloSensor control cell line (AID 1347045; calls by dose curve; also: series mostly up to about 38 µM). The method in brief:
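Luminescence was read before and 20 min after adding 50 uM SNP, which stimulates soluble guanylyl cyclase. The HEK293 cells expressing the GloSensor cGMP sensor had been preloaded with 2% reagent for 2 h and treated with compound.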
In general terms: Counterscreens check selectivity or assay interference.

The target of test [11] is Atrial natriuretic peptide receptor 1 (Homo sapiens) (UniProt P16066). The experiment in a line: Natriuretic polypeptide receptor (hNpr1) antagonism - Pilot screen (AID 1347049; calls by dose curve;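 also: agonist-evoked cGMP luminescence read 20 min after hNppA addition; series mostly up to about 58 µM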). The method in brief: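 Readout is cGMP-driven firefly luciferase luminescence in HEK293 cells carrying hNpr1 and a PDE5-domain GloSensor, read before and 20 min after 0.1 nM hNppA stimulation. Cells had 2% substrate reagent for 2 h and test compound for 30 min.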
Chain of Atrial natriuretic peptide receptor 1 (Homo sapiens) (P16066 whole entry, looked up): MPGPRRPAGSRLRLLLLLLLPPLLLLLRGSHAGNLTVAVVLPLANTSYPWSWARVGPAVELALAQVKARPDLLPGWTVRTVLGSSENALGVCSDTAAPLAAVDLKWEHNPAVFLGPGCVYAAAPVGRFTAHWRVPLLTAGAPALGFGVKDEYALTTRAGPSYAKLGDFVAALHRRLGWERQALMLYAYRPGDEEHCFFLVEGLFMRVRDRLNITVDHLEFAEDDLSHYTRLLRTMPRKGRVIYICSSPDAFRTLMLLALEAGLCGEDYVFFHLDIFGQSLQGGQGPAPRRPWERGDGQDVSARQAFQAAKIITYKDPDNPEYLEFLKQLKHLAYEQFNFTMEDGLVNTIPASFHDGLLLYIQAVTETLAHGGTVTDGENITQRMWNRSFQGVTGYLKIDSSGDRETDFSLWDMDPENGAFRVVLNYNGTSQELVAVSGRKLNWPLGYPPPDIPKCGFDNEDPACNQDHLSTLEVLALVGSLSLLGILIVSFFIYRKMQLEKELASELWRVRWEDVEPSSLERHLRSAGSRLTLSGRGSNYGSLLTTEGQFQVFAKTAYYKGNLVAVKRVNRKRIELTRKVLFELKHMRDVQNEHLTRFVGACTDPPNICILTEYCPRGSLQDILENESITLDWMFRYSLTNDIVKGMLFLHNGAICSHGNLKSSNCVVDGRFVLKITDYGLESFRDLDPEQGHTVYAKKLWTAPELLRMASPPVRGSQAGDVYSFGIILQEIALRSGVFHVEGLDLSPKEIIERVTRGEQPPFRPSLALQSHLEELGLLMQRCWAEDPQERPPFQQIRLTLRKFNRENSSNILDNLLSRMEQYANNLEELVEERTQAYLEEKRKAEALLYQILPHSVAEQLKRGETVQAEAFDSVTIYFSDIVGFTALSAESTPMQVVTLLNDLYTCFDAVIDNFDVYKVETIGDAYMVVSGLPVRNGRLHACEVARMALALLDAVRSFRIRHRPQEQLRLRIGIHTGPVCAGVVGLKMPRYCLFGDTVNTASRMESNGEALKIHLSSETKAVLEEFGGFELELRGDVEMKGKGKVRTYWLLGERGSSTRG

The target of test [12] is Atrial natriuretic peptide receptor 2 (Homo sapiens) (UniProt P20594). Kind of test: Natriuretic polypeptide receptor (hNpr2) antagonism - Pilot subtype selectivity assay (AID 1347050; calls by dose curve). The method in brief:
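Pilot selectivity screen against hNpr2: HEK293 cGMP-sensor cells are treated with LOPAC1280 compounds, then with hNppC peptide at 1 nM final. The cGMP-driven luminescence change over 20 min at room temperature is the read-out.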

For test [13], the target named is T1, Tyrosine-protein phosphatase non-receptor type substrate 1 (Homo sapiens) + Leukocyte surface antigen CD47 (Homo sapiens) (UniProt P78324+Q08722). The experiment in a line: CD47-SIRPalpha protein protein interaction - LANCE assay qHTS validation (AID 1347057; active = well fitted curve in the direction sought with a large enough effect in the signal ratio, with a control signal flat, not every such curve was filed as active; the % refers to the signal ratio; also: series mostly up to about 38 µM). The method in brief: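 First, His-tagged CD47 and Eu-labelled anti-His antibody met the compound for 30 min; next, site-specifically biotinylated SIRPalpha was added for 30 min; finally streptavidin-APC was added before reading the TR-FRET ratio.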
T1 sequence (P78324 whole entry, looked up): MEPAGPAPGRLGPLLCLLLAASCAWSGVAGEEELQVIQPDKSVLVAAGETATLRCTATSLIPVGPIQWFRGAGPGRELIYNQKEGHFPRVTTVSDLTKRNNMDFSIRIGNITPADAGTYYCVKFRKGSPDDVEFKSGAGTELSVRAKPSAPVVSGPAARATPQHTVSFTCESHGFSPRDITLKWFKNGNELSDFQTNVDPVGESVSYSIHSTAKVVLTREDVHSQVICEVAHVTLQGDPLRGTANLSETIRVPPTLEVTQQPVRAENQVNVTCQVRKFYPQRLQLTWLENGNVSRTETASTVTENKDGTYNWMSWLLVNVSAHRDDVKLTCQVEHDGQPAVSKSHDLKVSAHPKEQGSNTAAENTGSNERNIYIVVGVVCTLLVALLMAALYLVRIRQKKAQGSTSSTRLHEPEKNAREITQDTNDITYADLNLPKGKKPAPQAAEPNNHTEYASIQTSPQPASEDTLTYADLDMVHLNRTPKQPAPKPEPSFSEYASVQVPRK
T1 sequence (Q08722 whole entry, looked up): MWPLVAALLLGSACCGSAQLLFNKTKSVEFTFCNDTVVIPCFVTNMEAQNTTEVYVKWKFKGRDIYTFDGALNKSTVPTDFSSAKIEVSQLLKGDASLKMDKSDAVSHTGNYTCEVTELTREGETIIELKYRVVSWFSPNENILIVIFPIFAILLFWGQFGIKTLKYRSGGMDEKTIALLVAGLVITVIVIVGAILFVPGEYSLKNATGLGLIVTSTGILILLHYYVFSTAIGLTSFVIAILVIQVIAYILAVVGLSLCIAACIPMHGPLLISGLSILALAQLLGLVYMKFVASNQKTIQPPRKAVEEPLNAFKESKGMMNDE

Test [14] addresses T1, Tyrosine-protein phosphatase non-receptor type substrate 1 (Homo sapiens) + Leukocyte surface antigen CD47 (Homo sapiens). Kind of test: CD47-SIRPalpha protein protein interaction - Alpha assay qHTS validation (AID 1347059).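 Also: bead proximity luminescence from CD47 binding SIRPalpha after compound preincubation with SIRPalpha.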 The method in brief: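 Binding is measured by AlphaScreen proximity: Ni-NTA acceptor beads capture His-CD47, streptavidin donor beads capture biotin-SIRPalpha. Each of three additions (SIRPalpha with compound, CD47, beads) incubates 30 min at room temperature protected from light.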

Test [15] shares this target. Kind of test: CD47-SIRPalpha protein protein interaction - HTRF assay qHTS validation (AID 1347058; active = well fitted curve in the direction sought with a large enough effect in the signal ratio, not every such curve was filed as active; the % refers to the signal ratio;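 also: recombinant soluble extracellular CD47 with His tag and biotinylated SIRPalpha domains; series mostly up to about 38 µM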). A digest of the protocol: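 TR-FRET read (Ch1/Ch2 ratio) of soluble extracellular CD47 and Avi-biotinylated SIRPalpha domains in PBS pH 7.4 with 0.05% IGEPAL; 7-point compound titration. Sequential 30 min room-temperature steps; non-biotinylated SIRPalpha as control inhibitor.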
In general terms: Time-resolved FRET reads energy transfer from a long-lived donor to a nearby acceptor.

Chain of Atrial natriuretic peptide receptor 2 (Homo sapiens) (P20594 whole entry, looked up): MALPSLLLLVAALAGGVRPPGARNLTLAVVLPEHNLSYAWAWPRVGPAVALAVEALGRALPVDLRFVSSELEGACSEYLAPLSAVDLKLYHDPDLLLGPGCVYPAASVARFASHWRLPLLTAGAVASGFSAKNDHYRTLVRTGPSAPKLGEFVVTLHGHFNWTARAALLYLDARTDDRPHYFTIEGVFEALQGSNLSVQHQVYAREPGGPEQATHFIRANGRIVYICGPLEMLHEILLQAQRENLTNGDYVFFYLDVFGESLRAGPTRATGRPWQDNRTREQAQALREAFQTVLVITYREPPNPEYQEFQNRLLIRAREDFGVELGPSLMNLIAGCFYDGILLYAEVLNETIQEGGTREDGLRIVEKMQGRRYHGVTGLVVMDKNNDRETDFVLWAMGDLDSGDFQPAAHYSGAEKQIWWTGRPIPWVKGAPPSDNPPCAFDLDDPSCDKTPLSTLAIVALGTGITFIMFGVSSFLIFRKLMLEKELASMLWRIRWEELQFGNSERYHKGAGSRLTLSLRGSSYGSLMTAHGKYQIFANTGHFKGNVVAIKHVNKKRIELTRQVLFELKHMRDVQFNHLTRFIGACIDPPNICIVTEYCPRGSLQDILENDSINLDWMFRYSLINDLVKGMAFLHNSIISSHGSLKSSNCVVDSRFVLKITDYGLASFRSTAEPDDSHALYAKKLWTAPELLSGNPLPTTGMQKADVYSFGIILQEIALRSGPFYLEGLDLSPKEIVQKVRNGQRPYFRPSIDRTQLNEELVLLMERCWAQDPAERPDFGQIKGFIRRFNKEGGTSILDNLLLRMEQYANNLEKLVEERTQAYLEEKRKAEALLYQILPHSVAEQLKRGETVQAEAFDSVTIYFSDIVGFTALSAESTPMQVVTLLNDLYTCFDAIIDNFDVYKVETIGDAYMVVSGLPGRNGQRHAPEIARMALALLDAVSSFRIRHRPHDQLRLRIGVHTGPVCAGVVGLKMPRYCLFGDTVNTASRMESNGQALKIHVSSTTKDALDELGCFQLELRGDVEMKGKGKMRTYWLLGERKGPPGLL

Take `C[C@]12CC[C@H]3[C@@H](CCC4=CC(=O)CC[C@@]43C)[C@H]1CC[C@H]2OC(=O)CCC1CCCC1`: the Potency entry in test [1], in test [2], in test [3], in test [4], in test [5] and in test [6] was “inactive” each time.

Take `CCOP(=O)(OCC)C(C)NC(=O)N(CCCl)N=O` (stereo unspecified): the Potency result in test [1], in test [2], in test [3], in [4], in test [5] and in test [6] was “inactive” throughout.

`CC(C)(C)[C@]1(O)C[C@@H]2OC(=O)C[C@@]23C(=O)O[C@@H]2OC(=O)[C@H](O)C213` (stereo partly specified): the Potency result in [1], in [3], in test [4], in test [5] and in [6] was “inactive” in each case. Moreover, in [2], the Potency is 20.9 µM (active).

`CCNC(=O)CC1N=C(c2ccc(Cl)cc2)c2cc(OC)ccc2-n2c(C)nnc21` (stereo unspecified): the Potency was 13.2 µM (active) in test [1], 16.6 µM (active) in test [2], 20.9 µM (active) in test [3] and 16.6 µM (active) in test [4]. Besides, the Potency result in test [5] and in test [6] was “inactive” in each case.

For the molecule `O=c1cccc2n1CC1CNC[C@H]2C1`, the Potency result in test [1], in [2], in test [5] and in test [6] was “inactive” each time.

In the case of `COc1cccc2c1[C@]13CCN(CC4CC4)[C@H](C2)[C@]1(OC)CCC(=O)C3`, the Potency result in test [1], in [2], in test [4], in test [5] and in [6] was “inactive” each time.

On to `CC(C)N[C@@H]1CCn2c(=O)[nH]c3cccc(c32)[C@@H]1O`, for which the Potency in test [1] is 1.18 µM (active); in test [2], 8.33 µM (active); in test [4], 8.33 µM (active). For the same molecule, the Potency result in test [5] and in test [6] was “inactive” in each case.

Take `CCCN1CCO[C@@H]2c3cc(O)ccc3OC[C@@H]21`: the Potency result in test [1], in [2], in [5] and in test [6] was “inactive” each time.

With `O=c1[nH]c2ccc(Cl)cc2c(N[C@@H]2CN3CCC2CC3)c1-c1nc2ccccc2[nH]1`, the Potency in test [1] is 1.66 µM (active); in [2] it was 0.0418 µM (active); in test [4], 0.0833 µM (active); in [5] it was 1660 nM (active); in test [6], 52.6 nM (active).

Turning to `O=C(O)CNC(=O)c1c(O)c2ccccc2n(Cc2ccccc2)c1=O`, the Potency in test [1] is 14.8 µM (active); in [2], 13.2 µM (active). Also, the Potency result in [5] and in test [6] was “inactive” each time.

With `Cc1ccccc1-n1c(Cn2cnc3c(N)ncnc32)nc2cccc(C)c2c1=O`, the Potency is 1.18 µM (active) in test [1]; 1.87 µM (active) in test [2]; 0.833 µM (active) in [4]; 18.7 µM (active) in [7]; 590 nM (active) in [5]. The IC50 (viability decrease) in [8] was 18.7 µM (active). Further, the Potency entry in test [9] was “inactive”.

Turning to `CC[C@@]1(O)C(=O)OCc2c1cc1n(c2=O)Cc2cc3ccccc3nc2-1`, the Potency in test [1] was 0.0132 µM (active); in [2] it was 0.0093 µM (active); in [4], 0.0037 µM (active); in test [5], 332 nM (active). Also, the Potency result in test [10], in test [11], in [12] and in test [14] was “inactive” each time. Further, in test [13], the outcome was inactive.

Turning to `CC(C)(O)C(=O)Nc1ccc([N+](=O)[O-])c(C(F)(F)F)c1`, the values for the Potency in test [1], in [2] and in [4] were 14.8 µM (active), 23.5 µM (active) and 23.5 µM (active), respectively. Also, the Potency result in test [5] was “inactive”.

On to `O=c1[nH]c2ccccc2n1C1CCN(Cc2ccc(-c3[nH]c4cc5ncnc5cc4nc3-c3ccccc3)cc2)CC1`, for which the Potency is 23.5 µM (active) in test [1], 20.9 µM (active) in [2], 20.9 µM (active) in test [4] and 18700 nM (active) in [6]. The Potency result in [5] was “inactive”.

On to `CC=C(C)C(=O)O[C@H]1C(C)=C2[C@@H]3OC(=O)[C@@](C)(O)[C@@]3(O)[C@@H](OC(=O)CCC)C[C@](C)(OC(C)=O)[C@@H]2[C@@H]1OC(=O)CCCCCCC`, for which the Potency in test [1] was 0.148 µM (active); in test [2], 0.0526 µM (active); in [4] it was 0.0418 µM (active); in test [5], 1870 nM (active); in test [6], 332 nM (active).

Consider `C[C@@H]1CC[C@@]2(OC1)O[C@H]1C[C@H]3[C@@H]4CC=C5C[C@@H](O[C@@H]6O[C@H](CO)[C@@H](O[C@@H]7O[C@@H](C)[C@H](O)[C@@H](O)[C@@H]7O)[C@H](O)[C@@H]6O[C@@H]6O[C@@H](C)[C@H](O)[C@@H](O)[C@@H]6O)CC[C@]5(C)[C@@H]4CC[C@]3(C)[C@@H]1[C@H]2C`, for which the Potency in test [1] was 4.18 µM (active); in [2] it was 3.72 µM (active); in test [4], 3.72 µM (active); in test [5] it was 18700 nM (active); in test [6] it was 3720 nM (active).

Regarding `CC(C)(O)C=CC(=O)[C@](C)(O)[C@H]1[C@H](O)C[C@]2(C)[C@@H]3CC=C4[C@@H](C=C(O)C(=O)C4(C)C)[C@]3(C)C(=O)C[C@@]12C`, the Potency is 0.59 µM (active) in test [1], 0.209 µM (active) in test [2], 0.0418 µM (active) in test [4] and 118 nM (active) in [5].

Turning to `CCN1CCN(C(=O)Cc2ccc(Nc3ncc(F)c(Nc4ccc(C(=O)Nc5ccccc5Cl)cc4)n3)cc2)CC1`, the Potency was 8.33 µM (active) in [1]; 5.9 µM (active) in test [2]; 4.18 µM (active) in test [4]; 2.96 µM (active) and 1.16 µM (active) in [5].

Take `CC[C@@H](C(N)=O)N1CCCC1=O`: the Potency result in test [1], in [2], in test [5], in [11], in test [12] and in [6] was “inactive” in each case. Moreover, in test [14], the Potency result is “inactive”. For the same molecule, the result in test [13] and in test [15] was inactive.

`Cc1c(C(=O)Nc2cccc(C(F)(F)F)c2)cc(-c2ccccc2)n1CCCN1CCOCC1`: the Potency is 13.2 µM (active) in [1], 6.62 µM (active) in [2] and 8.33 µM (active) in test [4].

As for `C[C@@]12OC(=O)[C@]1([C@@H](O)[C@@H]1C=CCCC1)NC(=O)[C@H]2CCCl`, the Potency is 0.0372 µM (active) in test [1]; 0.0296 µM (active) in [2]; 0.0418 µM (active) in test [4]; 148 nM (active) in [5]; 833 nM (active) in test [6].
